FLuc counter: qHTS profiling assay for firefly luciferase inhibitor/activator using purifed enzyme and Km concentrations of substrates (counterscreen for miR-21 project); Luciferin 4-monooxygenase (Photinus pyralis), P08659; purified FLuc, Km substrates, luminescence inhibition; Potency, µM (titrated, usually from 57.5 µM), actives largely listed as inhibitors; 360,000 tested, 6.9% active; also: nearly all actives have a fitted effect of over 55% in size
Target sequence (P08659 whole entry, looked up): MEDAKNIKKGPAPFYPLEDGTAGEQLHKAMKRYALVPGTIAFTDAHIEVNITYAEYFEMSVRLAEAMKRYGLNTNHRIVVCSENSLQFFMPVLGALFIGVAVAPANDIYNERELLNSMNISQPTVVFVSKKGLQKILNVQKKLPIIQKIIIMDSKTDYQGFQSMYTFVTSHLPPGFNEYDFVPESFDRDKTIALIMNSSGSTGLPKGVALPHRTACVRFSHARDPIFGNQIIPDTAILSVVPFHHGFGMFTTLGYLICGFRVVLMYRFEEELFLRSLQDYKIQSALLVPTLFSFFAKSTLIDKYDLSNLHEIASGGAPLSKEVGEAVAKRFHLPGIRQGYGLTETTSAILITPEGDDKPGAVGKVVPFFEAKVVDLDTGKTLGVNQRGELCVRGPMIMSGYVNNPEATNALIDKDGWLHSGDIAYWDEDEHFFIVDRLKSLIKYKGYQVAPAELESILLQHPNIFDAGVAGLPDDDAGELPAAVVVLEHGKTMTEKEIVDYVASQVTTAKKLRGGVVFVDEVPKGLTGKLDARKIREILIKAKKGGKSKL
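Biochemical qHTS of compounds, final roughly 60 µM downward over six points, against 10 nM purified firefly luciferase using Km concentrations of substrates (10 uM D-luciferin, 10 uM ATP) in Tris acetate pH 7.5 buffer; luminescence output.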
ELG1 genotoxic: qHTS screen for small molecules that induce genotoxicity in human embryonic kidney (HEK293T) cells expressing luciferase-tagged ELG1; Potency, µM (doses to about 46 µM), hits mostly activators; HEK293T ELG1-luciferase reporter, luminescence, 16 h; 330,000 tested, 1.3% active; also: nearly all actives have a fitted effect of over 60% in size
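DMSO vehicle served as control against compound-treated ELG1-luciferase HEK293T cells; exposure lasted 16 hr at 37 °C and 5% CO2, followed by ONE-Glo luminescence detection after 30 min.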
Rab9 prom act: qHTS Assay for Rab9 Promoter Activators | Huh7 Rab9 promoter-luciferase reporter, luminescence, 24 h | Potency, µM (doses to about 9.22 µM), usual class: activators | 320,000 tested, 2.8% active | AID 485297, 2010; also: nearly all actives have a fitted effect of over 60% in size
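Cells were plated at 1500 per well in reduced-serum medium with 10% FBS and left 2 h. Compound in DMSO was then added for 24 h at 37 °C. Reporter signal was read by luminescence after 10 min with luciferase detection reagent.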
NPC1 promoter act: qHTS Assay for NPC1 Promoter Activators. Huh7 NPC1 promoter luciferase reporter, 24 h. Potency, µM (series often up to 9.22 µM), hits mostly activators. 320,000 tested, 2.4% active. AID 485313, 2010; also: nearly all actives have a fitted effect of over 60% in size
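NPC1 promoter–luciferase Huh7 cells; 24 h compound; luminescence.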
SMN2 splice enh: qHTS Assay for Enhancers of SMN2 Splice Variant Expression; HEK293 SMN2-luciferase splicing reporter, luminescence, 30-36 h; Potency, µM (doses to about 46.1 µM), usual class: activators; 210,000 tested, 2.8% active; also: nearly all actives have a fitted effect of over 55% in size
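HEK293 cells carry an SMN2 […]–luciferase reporter in which exon 7 inclusion puts luciferase in frame. Cells were plated 10-12 h before compound addition, then incubated 30-36 h at 37C. ONE-Glo luminescence was read; sodium butyrate at 4.5 mM final served as control.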
Luc counter: Counterscreen for Luciferase (Kinase-Glo TM) Inhibition; Luciferin 4-monooxygenase (Photuris pensylvanica), Q27757; Kinase-Glo luciferase, ATP luminescence, 8 min; Potency, µM (series often up to 38.3 µM), actives largely listed as inhibitors; 200,000 tested, 0.28% active; AID 1379, 2008; also: nearly all actives have a fitted effect of over 60% in size
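Light output from Kinase-Glo luciferase with luciferin and 10 uM ATP in 50 mM imidazole pH 7.2, KCl, MgCl2, Tween 20, BSA; compound pin-delivered, 8-min ambient incubation, then luminescence read.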
Of the large screens only hits and unclear results are named; the others gave an inactive call. An excerpt weighted towards active compounds, which were near 7.4% of everything screened. Calls follow the shape of the dose curve; as a rule, active = well fitted curve in the direction sought with a large enough effect; inconclusive = small, poorly fitted or top-dose-only effect, or another doubt; inactive = no such curve, though single readings can be large; an effect the other way counts as inactive or inconclusive.

COc1ccccc1C(=O)Nc1cc2c(cc1C(=O)O)OCCCO2	none (no result: SMN2 splice enh, Luc counter)
Cc1ccc(-c2csc(SCC(=O)c3c(N)n(C4CC4)c(=O)[nH]c3=O)n2)cc1	none (no result: SMN2 splice enh, Luc counter)
COc1cc(C)ccc1OCCCOc1ccccc1Cl	FLuc counter 6.7µM, ELG1 genotoxic inconclusive, Rab9 prom act 3.5µM, NPC1 promoter act 2.8µM, SMN2 splice enh 13µM
O=c1cc(-c2ccccc2)[nH]n1-c1nc2ccccc2s1	FLuc counter 17µM
CCN(C(=O)CSc1nc2ccccc2n1CC(=O)N1CCCC(C)C1)c1ccccc1 (stereo not drawn)	none (no result: ELG1 genotoxic, Rab9 prom act, NPC1 promoter act, SMN2 splice enh, Luc counter)
CC1=C(C(=O)Nc2ccc(C)cc2C)C(c2ccc(O)cc2)n2nnnc2N1 (stereo not drawn)	none (no result: ELG1 genotoxic, Rab9 prom act, NPC1 promoter act, Luc counter)
CC1CCc2c(sc3ncn(CCO)c(=O)c23)C1 (stereo not drawn)	FLuc counter 17µM, ELG1 genotoxic 21µM, Rab9 prom act 2.5µM, NPC1 promoter act inconclusive, SMN2 splice enh 13µM
CCC1CCc2sc(C(=O)NCC3CCCO3)cc2C1 (stereo not drawn)	FLuc counter 5.36µM, ELG1 genotoxic inconclusive, Rab9 prom act 1.78µM, NPC1 promoter act 2.82µM (no result: SMN2 splice enh, Luc counter)
Cc1ccccc1NS(=O)(=O)c1ccc(C(=O)NCC(c2ccco2)N2CCCCC2)cc1 (stereo not drawn)	ELG1 genotoxic inconclusive (no result: SMN2 splice enh, Luc counter)
CCOC(=O)c1sc2nc3n(c(=O)c2c1C)CCC3	FLuc counter inconclusive
NC(Cc1cnc[nH]1)C(=O)Nc1ccc2ccccc2c1 (stereo not drawn)	SMN2 splice enh 13µM (no result: FLuc counter, ELG1 genotoxic, Rab9 prom act, NPC1 promoter act)
COc1ccc2[nH]c(=O)c(CN(C(=O)C(C)C)c3ccccc3OC)cc2c1	none (no result: SMN2 splice enh, Luc counter)
CC1CCN(C(=O)c2ccc(NC(=O)c3nsc4ccccc34)cc2)CC1	FLuc counter 7.57µM (no result: ELG1 genotoxic, Rab9 prom act, NPC1 promoter act, SMN2 splice enh, Luc counter)
NNC(=O)c1cc(-c2ccc(O)cc2)nc2ccc(Br)cc12	FLuc counter inconclusive (no result: SMN2 splice enh, Luc counter)
C#CCn1c(S(=O)(=O)Cc2ccccc2Cl)nc(-c2ccccc2)c1-c1ccccc1	SMN2 splice enh 5.6µM
COC(=O)C(C)Sc1nc2ccsc2c(=O)n1Cc1ccccc1 (stereo not drawn)	none (no result: SMN2 splice enh, Luc counter)
Cc1cc(=O)[nH]c(N/N=C/c2cccs2)n1	FLuc counter 17µM
O=C(Nc1cccc(-c2cc3ccccc3oc2=O)c1)c1ccc(Br)o1	none
CC(C)NC(=O)N1CCC2(CC1)CCN(C(=O)c1cc(C(F)(F)F)cc(C(F)(F)F)c1)CC2	none (no result: FLuc counter, ELG1 genotoxic, Rab9 prom act, NPC1 promoter act)
Cc1cc(C)nc(SCC(=O)NC(=O)c2ccccc2O)n1	none (no result: FLuc counter, Rab9 prom act, NPC1 promoter act, SMN2 splice enh, Luc counter)
CC(C)(C)c1ccc(-c2nnc(SCC(=O)NC3CCS(=O)(=O)C3)n2N)cc1 (stereo not drawn)	FLuc counter inconclusive, Luc counter inconclusive
Cc1cccc(NC(=O)c2ccc(Cl)c(S(=O)(=O)N3CCCCC3)c2)n1	none (no result: SMN2 splice enh, Luc counter)
CC(C)OCCCNc1ncnc2c1cnn2-c1ccccc1	FLuc counter 4.26µM, Rab9 prom act 0.447µM, NPC1 promoter act 1.41µM
Cn1c(NCc2cccs2)nc2ccccc21	FLuc counter inconclusive, ELG1 genotoxic 23.1µM, Rab9 prom act inconclusive, SMN2 splice enh 11.2µM
Cc1ccccc1NC(=O)c1ccc(OCC(=O)Nc2ccccc2F)cc1	none
Cc1cc(Cl)ccc1OCc1nc(-c2ccc(-n3cccc3)cc2)no1	none (no result: ELG1 genotoxic, Rab9 prom act, NPC1 promoter act, Luc counter)
CCOc1ccc(C(=O)Nc2cccc3cccnc23)cc1	FLuc counter inconclusive (no result: SMN2 splice enh, Luc counter)
CSCCC(NC(=O)c1ccco1)C(=O)N1CCN(C(c2ccccc2)c2ccccc2)CC1 (stereo not drawn)	none (no result: SMN2 splice enh, Luc counter)
CCOc1ccc2nc(NC(=O)COC)sc2c1	FLuc counter 5.4µM, ELG1 genotoxic 2µM, Rab9 prom act 1.3µM, NPC1 promoter act 2µM, SMN2 splice enh 11µM
O=C(O)C1CC(O)CN1c1nc(Cl)ccc1[N+](=O)[O-] (stereo not drawn)	none
COc1ccc(C(=S)NC2CCCCC2)cc1	FLuc counter 12µM, Rab9 prom act inconclusive (no result: SMN2 splice enh, Luc counter)
COc1ccc2cc3cc(C(=O)N(C)C4CCCCC4)oc3nc2c1	FLuc counter 7.6µM, ELG1 genotoxic inconclusive, Rab9 prom act 2.2µM, NPC1 promoter act 2.2µM (no result: SMN2 splice enh, Luc counter)
C[C@H](N)CCCP(=O)(O)O	none (no result: FLuc counter, ELG1 genotoxic, Rab9 prom act, NPC1 promoter act, Luc counter)
O=C(Cn1nnc2ccccc2c1=O)N[C@@H](Cc1ccccc1)C(=O)O	none (no result: SMN2 splice enh, Luc counter)
Nc1nc(SCc2ccccc2)[nH]c(=O)c1-c1ccccc1	FLuc counter 19µM, ELG1 genotoxic 12µM, Rab9 prom act inconclusive, NPC1 promoter act inconclusive, SMN2 splice enh 13µM
O=C(CSc1nnc(Nc2ccccc2)s1)Nc1cccc(S(=O)(=O)N2CCCCC2)c1	FLuc counter 12µM
CN1C/C(=C/c2cccnc2)C(=O)/C(=C/c2cccnc2)C1	none
CC1CCc2c(sc3ncn(Cc4ccc(C(=O)O)cc4)c(=O)c23)C1 (stereo not drawn)	FLuc counter 21µM, ELG1 genotoxic inconclusive
O=C(Nc1ccc(-c2nc3ccccc3[nH]2)cc1)c1ccco1	FLuc counter 4.3µM, ELG1 genotoxic 1.8µM, Rab9 prom act 2.2µM, NPC1 promoter act 0.71µM, SMN2 splice enh 6.3µM, Luc counter inconclusive
COc1ccc(N2CCN(C(=O)c3ccc(NC(=O)c4nsc5ccccc45)cc3)CC2)cc1	FLuc counter 6.75µM (no result: ELG1 genotoxic, Rab9 prom act, NPC1 promoter act, SMN2 splice enh, Luc counter)

Compound activity deposited in PubChem BioAssay by National Center for Advancing Translational Sciences (NCATS).
